Pf apPOL block: Pf-apPOL DNA polymerase inhibition; Recombinant Pf-apPOL, molecular beacon fluorescence, 1.5 h; inhibition, % at 10 µM; 210,000 tested, 0.25% active; AID 1794808
mHTT-CaM PPI inh: disrupts binding of mutant huntingtin to calmodulin. P42858. AlphaScreen His-mHTT/GST-CaM binding, luminescence. inhibition, % at 15 µM. 190,000 tested, 3.6% active. AID 1671202;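 note: 0% = both proteins with DMSO and 100% = one protein alone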
* = called active by the depositor; i = inactive; . = no result given. This is a sample that favours compounds with a hit; in the whole collection about 3.5% have one here. Cut-off read from the data, not from the text of the source: active = inhibition above about 50%; inactive = the rest.

SMILES	Pf apPOL block	mHTT-CaM PPI inh
Cn1c2c(c3cc(Oc4ccccc4)ccc31)CCCC2=O	-6.4	-59.5
COc1cc(C(=O)Nc2nnc(C3CC(=O)N(c4ccccc4)C3)o2)cc(OC)c1OC (stereo unspecified)	-2.6	34.3
COc1ccc2[nH]cc(CCN3CC(C(=O)Nc4ccc5c(c4)CCC5)CC3=O)c2c1 (stereo unspecified)	-3.6	61.3*
Oc1ccc(C=Nc2c(-c3ccco3)nc3ccc(Cl)cn23)cc1	-0.2	52.0*
CCSc1ccccc1C(=O)Nc1nnc(-c2ccsc2)o1	-27.7	84.2*
COc1ccc(NC(C)=O)cc1NC(=O)c1sc2nc(-c3ccccc3)cn2c1C	-3.2	52.0*
CC1(C)CC(=O)C2=C(C1)NC1=C(C(=O)c3ccccc31)C2c1cc([N+](=O)[O-])ccc1O (stereo unspecified)	4.2	63.0*
Cc1ccc(S(=O)(=O)Nc2ccc(NC(=O)c3ccc(C)o3)cc2)cc1	-1.4	6.0
CCCNC(=O)C1CCN(c2nnc3ccc(Cl)cn23)CC1	2.5	-8.4
COc1ccc(Cl)cc1NC(=O)CSc1nccn1-c1cccc(C)c1C	3.8	56.0*
COc1ccc(NC(=O)CSc2nc3[nH]ncc3c(=O)n2-c2ccccc2)cc1OC	1.4	9.0
CCCCOc1ccc(C(=O)NCC2OCCc3ccccc32)cc1 (stereo unspecified)	0.6	-4.0
Cc1ccc(C(=O)N2CCCC2c2ccccc2C)cc1 (stereo unspecified)	0.0	-9.3
COc1ccc(C=C2Oc3c(ccc4c3CN(c3ccc5c(c3)OCO5)CO4)C2=O)cc1OC	6.1	58.7*
CN(C)c1cccc(C(=O)NCC2CCN(c3cc(-c4ccccn4)[nH]n3)CC2)c1	-0.1	54.9*
COc1cccc(N2C(=O)Nc3ccccc3C2(O)C(=O)NCc2ccccc2Cl)c1 (stereo unspecified)	-6.5	2.0
c1ccc(Cn2cc(-c3noc(C4CCCC4)n3)nn2)cc1	-1.1	-2.9
Nc1nc(O)c(C2=c3cc(F)ccc3=NC2=O)s1	3.6	81.0*
Cc1ccc(C2NC(C(=O)O)CS2)cc1[N+](=O)[O-] (stereo unspecified)	-5.2	-3.0
CCOC(=O)N1CCN(S(=O)(=O)c2cn(C)nc2C)CC1	-13.7	-6.9
C=CCOc1ccccc1/C=C1/C(=O)N(c2ccc(Cl)c(Cl)c2)N=C1C	19.8	1.0
O=C(C1CCCCC1)N1C[C@@H](n2cc(-c3ccc(F)cc3)nn2)[C@H](O)C[C@@H]1c1ccccc1	-0.2	-2.6
C=CCOc1ccc(C(Nc2ccccn2)c2ccc3cccnc3c2O)cc1 (stereo unspecified)	4.9	99.0*
COc1cccc(-c2ccc(C(=O)N3CCOCC3)cn2)c1	1.9	-6.5
Cc1cccc(C(=O)N2N=C(c3ccc(Br)cc3)CC2(O)C(F)(F)F)c1 (stereo unspecified)	0.9	97.0*
SMILES	Pf apPOL block	mHTT-CaM PPI inh
COc1ccc(S(=O)(=O)Nc2ccc(C)c(C)c2)cc1	-1.2	-9.1
Cc1ccc2c(c1)/C(=C/c1ccc3c(c1)OCO3)c1cccnc1-2	-4.0	52.2*
CC(=O)c1c(-c2ccccc2)c2cc([N+](=O)[O-])ccc2n1C	-1.2	4.9
NC(=O)CSc1nc(SCC(N)=O)c2c3c([nH]c2n1)CCCC3	-12.4	5.0
O=C1NN(c2cccc(C(F)(F)F)c2)C(=O)/C1=C/c1ccc([N+](=O)[O-])o1	-0.6	98.0*
O=C(Nc1cccc(Br)c1)c1ccc2nc(N3C(=O)CCC3=O)sc2c1	-1.7	55.2*
COc1ccc(C2/C=C\CN(Cc3ccco3)CC(=O)N2Cc2ccc(F)cc2)cc1 (stereo unspecified)	-4.1	60.6*
CCOCC(=O)N1CCCC(c2ccnc(Nc3ccc(OC)cc3)n2)C1 (stereo unspecified)	-2.4	6.7
O=C(Nc1cccnc1)c1ccc(Cl)cc1Cl	-1.6	-1.0
Cc1sc2cc(C(=O)N3CCN(C)CC3)[nH]c2c1CN1CCOCC1	-2.5	6.6
COc1ccccc1NC(Nc1ccccc1OC)=C(/C=C(\Cl)[N+](=O)[O-])[N+](=O)[O-]	6.8	73.0*
COc1cc(/C=C2\C(=O)ON=C2C)cc(Cl)c1OCc1ccccc1F	-4.7	60.0*
NC(=O)c1cccc(N=c2oc3ccc(Br)cc3cc2C(N)=O)c1	4.5	71.0*
CN1CCc2c(sc3nc(NC(=O)c4ccc(OC(F)(F)F)cc4)sc(=O)c23)C1	-9.3	.
Cc1cc(OCC(O)CNC(C)c2ccccc2)ccc1Cl (stereo unspecified)	-4.1	100.0*
COc1ccc2c(-c3cc4cccc(OC)c4oc3=O)cc(=O)oc2c1	-5.5	-3.6
O=C(Nc1ccccc1Cl)c1cnc(-c2ccccc2)nc1-c1ccncc1	-3.3	-2.4
Cc1ccccc1NC(=O)Cn1nc(N2CCSCC2)c2ccccc2c1=O	0.6	-3.7
O=C(/C=C/c1ccccc1)Nc1ccc(NC(=O)c2ccco2)cc1	4.4	9.6
Cc1ccc(C(=O)N2CCC(CCNS(=O)(=O)c3cccc(Cl)c3C)CC2)cc1	-6.4	57.0*
Cc1onc(-c2ccccc2)c1[N+](=O)[O-]	-8.0	-1.9
CCC(=O)N1CCc2sc(C(=O)N3CCN(CC)CC3)cc2C1	5.5	-1.7
CCn1ccc2sc(C)c(C(=O)N3CCC(N4CCCCC4)CC3)c2c1=O	-13.9	21.7
COc1ccc(C2CC(O)(c3ccccc3)Oc3cc(OC)c(OC)c(OC)c32)cc1 (stereo unspecified)	-1.5	86.3*
Cn1c(=O)cc(-c2ccccc2)c2cc(Cl)ccc21	-4.0	30.5
SMILES	Pf apPOL block	mHTT-CaM PPI inh
Cc1noc(C)c1C1CCCN1C(=O)Nc1ccc(F)cc1F (stereo unspecified)	-3.3	-1.9
Cc1nc2cc(N3CC(C(=O)NCc4ccc(OC(C)C)cc4)CC3=O)ccc2o1 (stereo unspecified)	-1.0	100.3*
COc1ccc(C)cc1-n1cnc2cc(C(=O)NCC(OC)OC)ccc21	-1.6	5.0
O=[N+]([O-])c1ccc(N2N=C(c3ccccc3)CC2c2ccccc2O)cc1 (stereo unspecified)	2.1	99.0*
CCOc1ccc(N=C2C(=O)N(CN3CCN(Cc4ccccc4)CC3)c3ccccc32)cc1	-5.0	46.0
O=C(NCc1cccc(F)c1)c1cc2c(s1)CN(C1CCCC1)C2	1.4	-11.3
Cc1cn2c(nc1=O)OC1C(O)C(CO)OC12 (stereo unspecified)	.	-5.1
O=S(=O)(c1cccn2cnnc12)N(Cc1ccccc1F)c1ccc(F)c(F)c1	-5.2	60.7*
CCCNC(=O)N1CCC2(CC1)Nc1cc(F)ccc1-n1cccc12	2.6	31.3
Cc1cccc(NC(=O)N2CCCC2c2nc(-c3ccccc3)no2)c1 (stereo unspecified)	0.5	-4.6
O=c1[nH]cc(F)c(=O)[nH]1	-4.3	.
Cn1c(=O)c2c(ncn2CC(=O)N/N=C/c2ccco2)n(C)c1=O	.	i
CCCNc1nc(C)nc2c1c(C)nn2-c1ccc(C)cc1	7.8	-17.2
Cc1ccc(Nc2cc(C)nc(-c3ccccc3O)n2)cc1	-5.2	-18.0
CCN(CC)c1ccc2cc(C(N)=O)c(=Nc3ccc(C)cc3)oc2c1	2.6	10.0
Cc1nc2c(C(=O)NCc3ccccc3)cnn2c(C)c1Cc1cccc(Cl)c1	-1.0	38.0
